According to PubChem BioAssay (NCI):
The panel holds about 83,000 compounds, 20% with a hit somewhere; the sample as a whole holds those more often.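 Treatment: one concentration, 48 hours, 96-well format. Scoring: percent growth, with anything below 10 considered active.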 Active and inactive are the calls of the source.

Experiments:
Assay in all cases: NCI-60 one-dose screen, 48 h (100 = growth as untreated, 0 = no growth, -100 = all killed)
SK-MEL-2 melanoma = details: 10 µM unless noted
EKVX NSCLC = details: 10 µM unless noted
SN12C renal = details: 10 µM unless noted
UO-31 renal = details: 10 µM unless noted
TK-10 renal = details: 10 µM unless noted
ACHN renal = details: 10 µM unless noted
CAKI-1 renal = details: 10 µM
A498 renal = details: 10 µM unless noted
CCRF-CEM leukemia = details: 10 µM unless noted
MOLT-4 leukemia = details: 10 µM unless noted
SR leukemia = details: 10 µM unless noted
RPMI-8226 leukemia = details: 10 µM unless noted
OVCAR-8 ovarian = details: 10 µM unless noted
OVCAR-5 ovarian = details: 10 µM unless noted
OVCAR-4 ovarian = details: 10 µM unless noted
IGROV1 ovarian = details: 10 µM unless noted
OVCAR-3 ovarian = details: 10 µM unless noted
HS 578T breast = details: 10 µM unless noted
NCI/ADR-RES ovarian = details: 10 µM unless noted
SK-OV-3 ovarian = details: 10 µM unless noted

Measured: growth

ClC(Cl)c1nc(-c2cccs2)n2nc(-c3ccccc3)cc2n1
inactive: SK-MEL-2 melanoma 77.6% | SN12C renal 50.6% | CCRF-CEM leukemia 67.9% | MOLT-4 leukemia 44% | SR leukemia 58.1% | OVCAR-8 ovarian 12% | OVCAR-4 ovarian 10.7% | IGROV1 ovarian 47.2%
active: EKVX NSCLC -26.8% | UO-31 renal -53.7% | TK-10 renal -10.8% | ACHN renal -23.5% | CAKI-1 renal -15% | A498 renal -78.5% | RPMI-8226 leukemia -25.6% | OVCAR-5 ovarian -8.51% | OVCAR-3 ovarian -37.4% | HS 578T breast -21.1% | NCI/ADR-RES ovarian -20.7%

Cn1cc(-c2nn3cc(-c4ccncc4)nc3s2)c2cc(Cl)ccc21
active: MOLT-4 leukemia 2.31% | SR leukemia -4.53%
inactive: SK-MEL-2 melanoma 76% | EKVX NSCLC 33.4% | SN12C renal 61.2% | UO-31 renal 43.4% | TK-10 renal 116% | ACHN renal 60.5% | CAKI-1 renal 51.3% | A498 renal 89.7% | CCRF-CEM leukemia 10.5% | RPMI-8226 leukemia 19.5% | OVCAR-8 ovarian 14.6% | OVCAR-5 ovarian 66.8% | OVCAR-4 ovarian 78.6% | SK-OV-3 ovarian 89.5% | IGROV1 ovarian 17.2% | HS 578T breast 49.8% | NCI/ADR-RES ovarian 32.4%

CN1CCN(c2ccc(NC(=O)Nc3ccc4c(ccn4-c4cccc(C(N)=O)n4)c3)cc2C(F)(F)F)CC1
active: CCRF-CEM leukemia 8.43% | MOLT-4 leukemia 3.75% | RPMI-8226 leukemia -17.5%
inactive: SK-MEL-2 melanoma 21.1% | EKVX NSCLC 78.4% | SN12C renal 84.1% | UO-31 renal 75.6% | TK-10 renal 97.4% | ACHN renal 71.8% | CAKI-1 renal 87.1% | A498 renal 85.3% | SR leukemia 14.6% | OVCAR-8 ovarian 77.6% | OVCAR-5 ovarian 85.3% | OVCAR-4 ovarian 84.9% | IGROV1 ovarian 80.1% | OVCAR-3 ovarian 102% | HS 578T breast 22.1% | NCI/ADR-RES ovarian 94.5%

CCN(CC)CCN1C(=O)c2c(c3c4cccnc4[nH]c3c3ccc4ccccc4c23)C1=O
active: SR leukemia 3.65%
inactive: SK-MEL-2 melanoma 107% | EKVX NSCLC 89% | SN12C renal 71.9% | UO-31 renal 53.2% | TK-10 renal 121% | ACHN renal 35.9% | CAKI-1 renal 46.5% | A498 renal 77.3% | CCRF-CEM leukemia 21.9% | MOLT-4 leukemia 12.8% | RPMI-8226 leukemia 73.1% | OVCAR-8 ovarian 62.3% | OVCAR-5 ovarian 111% | OVCAR-4 ovarian 102% | SK-OV-3 ovarian 64.4% | IGROV1 ovarian 55% | HS 578T breast 109% | NCI/ADR-RES ovarian 55.5%

O=C(CSc1nnc(-c2ccc(Cl)cc2)n1-c1ccccc1)Nc1ccc(F)cc1
inactive: SK-MEL-2 melanoma 111% | EKVX NSCLC 90.6% | SN12C renal 62.6% | UO-31 renal 97.5% | TK-10 renal 88.7% | ACHN renal 24.7% | CAKI-1 renal 70.9% | A498 renal 69.8% | CCRF-CEM leukemia 91.8% | MOLT-4 leukemia 103% | SR leukemia 76.4% | RPMI-8226 leukemia 89.5% | OVCAR-8 ovarian 74% | OVCAR-5 ovarian 97.4% | OVCAR-4 ovarian 98.3% | IGROV1 ovarian 95.1% | OVCAR-3 ovarian 87.7% | HS 578T breast 61.4% | NCI/ADR-RES ovarian 77.9%

CC(C)(C)OC(=O)N1CCN(S(=O)(=O)/N=C2\NC(=O)NC2=C(Cl)Cl)CC1
inactive: SK-MEL-2 melanoma 88.9% | EKVX NSCLC 90.8% | SN12C renal 91.7% | UO-31 renal 91.6% | TK-10 renal 124% | ACHN renal 99.5% | CAKI-1 renal 98.8% | A498 renal 83.7% | CCRF-CEM leukemia 29.4% | MOLT-4 leukemia 89% | SR leukemia 23.6% | RPMI-8226 leukemia 84.7% | OVCAR-8 ovarian 100% | OVCAR-5 ovarian 101% | OVCAR-4 ovarian 100% | IGROV1 ovarian 84% | OVCAR-3 ovarian 104% | HS 578T breast 72.9% | NCI/ADR-RES ovarian 99%

O=C(NNc1nc2cc(F)cc(F)c2n2cccc12)c1ccncn1
active: EKVX NSCLC 7.66% | CCRF-CEM leukemia 5.12% | MOLT-4 leukemia 4.2% | SR leukemia 4.42% | RPMI-8226 leukemia 9.13% | OVCAR-4 ovarian 4.29% | OVCAR-3 ovarian 8.94% | NCI/ADR-RES ovarian 1.44%
inactive: SK-MEL-2 melanoma 22% | SN12C renal 19.6% | UO-31 renal 17.3% | TK-10 renal 10% | ACHN renal 11.6% | CAKI-1 renal 16.5% | A498 renal 22.2% | OVCAR-8 ovarian 12.5% | OVCAR-5 ovarian 40.9% | IGROV1 ovarian 15.1% | HS 578T breast 34%

COc1ccc(NC2=C(Cl)C(=O)C(C)=C(C)C2=O)cc1
active: CCRF-CEM leukemia 2.14% | OVCAR-4 ovarian -98.7% | IGROV1 ovarian -49.1%
inactive: SK-MEL-2 melanoma 89.6% | EKVX NSCLC 31.4% | SN12C renal 87.7% | UO-31 renal 89.9% | TK-10 renal 149% | ACHN renal 88.8% | CAKI-1 renal 91.5% | A498 renal 83.3% | MOLT-4 leukemia 21.8% | SR leukemia 20.6% | RPMI-8226 leukemia 68.8% | OVCAR-8 ovarian 51.8% | OVCAR-5 ovarian 103% | OVCAR-3 ovarian 101% | HS 578T breast 95.1% | NCI/ADR-RES ovarian 93.9%

Cc1cnc2nc(NN)[nH]n12
inactive: SK-MEL-2 melanoma 102% | EKVX NSCLC 98.5% | SN12C renal 98.6% | UO-31 renal 81.3% | TK-10 renal 105% | ACHN renal 98.4% | CAKI-1 renal 86.2% | A498 renal 111% | CCRF-CEM leukemia 102% | MOLT-4 leukemia 102% | SR leukemia 101% | RPMI-8226 leukemia 104% | OVCAR-8 ovarian 98% | OVCAR-5 ovarian 101% | OVCAR-4 ovarian 104% | SK-OV-3 ovarian 102% | IGROV1 ovarian 97.6% | HS 578T breast 107% | NCI/ADR-RES ovarian 104%

O=C(O)CNS(=O)(=O)c1ccc(Oc2ccc(S(=O)(=O)NCC(=O)O)cc2)cc1
inactive: SK-MEL-2 melanoma 104% | EKVX NSCLC 96.9% | SN12C renal 93.5% | UO-31 renal 91.4% | TK-10 renal 101% | ACHN renal 98.9% | CAKI-1 renal 91.4% | A498 renal 69.9% | CCRF-CEM leukemia 100% | MOLT-4 leukemia 95.7% | SR leukemia 96.7% | RPMI-8226 leukemia 100% | OVCAR-8 ovarian 97.9% | OVCAR-5 ovarian 101% | OVCAR-4 ovarian 111% | IGROV1 ovarian 104% | OVCAR-3 ovarian 104% | HS 578T breast 95.2% | NCI/ADR-RES ovarian 102%

COc1ccc(-c2ccc3c4c(cccc24)C(=O)N(N2C(=O)c4cccc5cccc(c45)C2=O)C3=O)cc1
inactive: SK-MEL-2 melanoma 111% | EKVX NSCLC 89.4% | SN12C renal 105% | UO-31 renal 68.6% | TK-10 renal 134% | ACHN renal 96.3% | CAKI-1 renal 75.2% | A498 renal 100% | CCRF-CEM leukemia 96.8% | MOLT-4 leukemia 101% | SR leukemia 95.3% | RPMI-8226 leukemia 29.4% | OVCAR-8 ovarian 100% | OVCAR-5 ovarian 101% | OVCAR-4 ovarian 97.5% | SK-OV-3 ovarian 100% | IGROV1 ovarian 92.4% | HS 578T breast 101% | NCI/ADR-RES ovarian 98.2%

COc1ccc(-c2nc(SCC(C)C)nc(N/N=C\c3cccc([N+](=O)[O-])c3)c2C#N)cc1
inactive: SK-MEL-2 melanoma 86.2% | EKVX NSCLC 47.7% | SN12C renal 43.3% | TK-10 renal 91.4% | CAKI-1 renal 31.8% | A498 renal 47.6% | CCRF-CEM leukemia 80.9% | MOLT-4 leukemia 75.1% | SR leukemia 43.5% | RPMI-8226 leukemia 66.9% | OVCAR-8 ovarian 25.5% | OVCAR-5 ovarian 71.5% | OVCAR-4 ovarian 38.7% | SK-OV-3 ovarian 74% | IGROV1 ovarian 31.4% | HS 578T breast 43% | NCI/ADR-RES ovarian 51.5%
active: UO-31 renal -36.4% | ACHN renal 8.66%

COc1ccc(N2CCN(C(=O)CSc3ccc(-c4nc5cc(C)c(C)cc5[nH]4)cn3)CC2)cc1
inactive: SK-MEL-2 melanoma 87.1% | EKVX NSCLC 53.3% | SN12C renal 83.2% | UO-31 renal 65.1% | TK-10 renal 101% | ACHN renal 77.5% | CAKI-1 renal 73.4% | A498 renal 90.9% | CCRF-CEM leukemia 18.4% | SR leukemia 43.6% | RPMI-8226 leukemia 17.1% | OVCAR-8 ovarian 56.4% | OVCAR-5 ovarian 93.5% | OVCAR-4 ovarian 37.6% | IGROV1 ovarian 68.2% | OVCAR-3 ovarian 80.4% | HS 578T breast 94.8% | NCI/ADR-RES ovarian 49.3%
active: MOLT-4 leukemia 6.92%

COc1ccc(-c2nc(SCCC(C)C)nc(N/N=C\c3ccc(O)cc3)c2C#N)cc1
inactive: SK-MEL-2 melanoma 104% | EKVX NSCLC 93.1% | SN12C renal 67.6% | UO-31 renal 76.8% | TK-10 renal 157% | ACHN renal 60.9% | CAKI-1 renal 78% | A498 renal 92.5% | CCRF-CEM leukemia 54.7% | MOLT-4 leukemia 64.5% | SR leukemia 25.5% | RPMI-8226 leukemia 42.7% | OVCAR-8 ovarian 47.6% | OVCAR-5 ovarian 101% | OVCAR-4 ovarian 74.9% | SK-OV-3 ovarian 109% | IGROV1 ovarian 68.5% | HS 578T breast 67% | NCI/ADR-RES ovarian 55.1%

O=C1[C@@H]2Cc3c([nH]c4ccccc34)[C@H](c3c(Cl)cccc3Cl)N2C(=O)CN1C1CCN(Cc2ccccc2)CC1
inactive: SK-MEL-2 melanoma 85.7% | EKVX NSCLC 53.6% | SN12C renal 15.5% | UO-31 renal 14% | TK-10 renal 89.2% | ACHN renal 43.5% | CAKI-1 renal 74.3% | A498 renal 66.3% | MOLT-4 leukemia 12.8% | OVCAR-8 ovarian 47.7% | OVCAR-5 ovarian 63% | IGROV1 ovarian 24.6% | OVCAR-3 ovarian 81.4% | HS 578T breast 28.5% | NCI/ADR-RES ovarian 18.5%
active: CCRF-CEM leukemia 3.54% | SR leukemia 1.57% | RPMI-8226 leukemia 7.38% | OVCAR-4 ovarian -0.678%

O=C(NNc1nc2cc(F)c(F)cc2n2cccc12)c1ccncn1
inactive: SK-MEL-2 melanoma 29.8% | EKVX NSCLC 12.2% | SN12C renal 26.2% | UO-31 renal 20.7% | TK-10 renal 27.1% | ACHN renal 14.1% | CAKI-1 renal 17.2% | A498 renal 46.5% | SR leukemia 14.6% | RPMI-8226 leukemia 16.9% | OVCAR-8 ovarian 17.5% | OVCAR-5 ovarian 39% | IGROV1 ovarian 15.7% | OVCAR-3 ovarian 12.7% | HS 578T breast 48.2%
active: CCRF-CEM leukemia 7.72% | MOLT-4 leukemia 8.93% | OVCAR-4 ovarian 3.66% | NCI/ADR-RES ovarian 5.95%
